# Assay results: PubChem BioAssay (NCATS)
# Values joined by “and” are separate entries in the source; they are usually repeats but may differ in a detail not shown here. Identical values can stand only once. Results filed as inconclusive are left out. A call without a number means that no potency is given here. Unmarked numbers belong to inactive results. Active and inactive are the calls of the source. The call rests on the fitted dose curve; in most records, active means well fitted curve in the direction sought with a large enough effect; inconclusive means small, poorly fitted or top-dose-only effect, or another doubt; inactive means no such curve, though single readings can be large; an effect the other way counts as inactive or inconclusive.
# Experiments:
# [1] = molecular target: Cellular tumor antigen p53 (Homo sapiens) (UniProt P04637); assay: Primary qHTS for small molecule compounds that upregulate eGFP-tagged delta133p53alpha (in N-terminal) cells. (AID 2060322); conditions: NCI-H358 eGFP-delta133p53alpha fluorescence, 24 h; activation: hits give high values; further: nearly all actives have a fitted effect of over 75% in size; further: potency means the concentration at half of the fitted maximal effect; on activation: series mostly up to about 56 µM
# Cellular tumor antigen p53 (Homo sapiens), sequence (P04637 whole entry, looked up): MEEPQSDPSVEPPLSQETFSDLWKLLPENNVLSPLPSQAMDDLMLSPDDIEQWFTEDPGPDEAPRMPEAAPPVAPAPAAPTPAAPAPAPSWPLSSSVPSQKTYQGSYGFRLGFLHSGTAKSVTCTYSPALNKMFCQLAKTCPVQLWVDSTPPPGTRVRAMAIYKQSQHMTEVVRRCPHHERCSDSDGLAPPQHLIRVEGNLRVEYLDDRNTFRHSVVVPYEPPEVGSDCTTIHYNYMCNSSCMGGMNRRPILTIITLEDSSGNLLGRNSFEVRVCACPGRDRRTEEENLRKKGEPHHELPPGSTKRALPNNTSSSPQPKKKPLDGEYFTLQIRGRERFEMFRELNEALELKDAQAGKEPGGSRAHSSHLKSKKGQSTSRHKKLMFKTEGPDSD
# How it was run: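 NCI-H358 cells pre-induced 24 h with 10 ng/ml doxycycline to express N-terminal eGFP-delta133p53alpha, then dosed 24 h at 37C without doxycycline; fixed, Hoechst-stained, GFP intensity by laser scanning cytometry, normalized to DMSO (0%) and 57.5 uM 5-azacytidine (100%).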
# [2] = qHTS for Inhibitors of the Aldehyde Dehydrogenase Family (ALDH1A2, ALDH1A3, ALDH2, ALDH3A1) (AID 2061307); further: nearly all actives have a fitted effect of over 50% in size; on potency: test system not described further here; potency means the concentration at half of the fitted maximal effect
# [3] = molecular target: Retinaldehyde dehydrogenase 3 (Homo sapiens) (UniProt P47895); assay: qHTS for Inhibitors of the Aldehyde Dehydrogenase Family (ALDH1A3) Confirmatory screens (AID 2061311); further: nearly all actives have a fitted effect of over 60% in size; further: potency means the concentration at half of the fitted maximal effect
# [4] = molecular target: Retinal dehydrogenase 2 (Homo sapiens) (UniProt O94788); assay: qHTS for Inhibitors of the Aldehyde Dehydrogenase Family (ALDH1A2) Confirmation screens (AID 2061314); further: nearly all actives have a fitted effect of over 65% in size; further: potency means the concentration at half of the fitted maximal effect
# [5] = molecular target: Aldehyde dehydrogenase 1A1 (Homo sapiens) (UniProt P00352); assay: qHTS for Inhibitors of the Aldehyde Dehydrogenase Family (ALDH1A1) Confirmatory screens (AID 2061316); further: potency means the concentration at half of the fitted maximal effect; nearly all actives have a fitted effect of over 65% in size
# [6] = molecular target: Aldehyde dehydrogenase, mitochondrial (Homo sapiens) (UniProt P05091); assay: qHTS for Inhibitors of the Aldehyde Dehydrogenase Family (ALDH2) Primary screen (AID 2061308); further: nearly all actives have a fitted effect of over 55% in size
# [7] = molecular target: Retinaldehyde dehydrogenase 3 (Homo sapiens) (UniProt P47895); assay: qHTS for Inhibitors of the Aldehyde Dehydrogenase Family (ALDH1A3) Primary screen (AID 2061315); further: potency means the concentration at half of the fitted maximal effect
# [8] = molecular target: Retinaldehyde dehydrogenase 3 (Homo sapiens) (UniProt P47895); assay: qHTS for Inhibitors of the Aldehyde Dehydrogenase Family (ALDH1A3) Validation screen (AID 2061312); further: nearly all actives have a fitted effect of over 45% in size; further: potency means the concentration at half of the fitted maximal effect
# [9] = BET inhibitor-based combinations targeting novel dependencies in MECOM-rearranged (r) AML: SET-2 cell line (AID 2202231); conditions: SET-2 AML cells viability, CellTiter-Glo luminescence, 48 h; viability: hits give low values, series mostly up to about 46 µM; further: nearly all actives have a fitted effect of over 35% in size
# How it was run: (§1)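 Each compound was tested at eleven concentrations on cells seeded at 500/well. After two days' incubation, ATP-based luminescence reported viability; responses relative to DMSO and blank wells yielded AUC and cell-line-centred Z-AUC.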
# [10] = BET inhibitor-based combinations targeting novel dependencies in MECOM-rearranged (r) AML: OCI-AML3 cell line (AID 2202232); conditions: Potency: OCI-AML3 viability; further: series mostly up to about 46 µM; nearly all actives have a fitted effect of over 35% in size
# How it was run: as §1
# [11] = BET inhibitor-based combinations targeting novel dependencies in MECOM-rearranged (r) AML: MV-4-11 cell line (AID 2202233); further: nearly all actives have a fitted effect of over 45% in size
# How it was run: (§2)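 First, 500 cells per well were seeded; next, drugs were pinned as 11-point doses; then plates sat 48 hr in the incubator; finally CellTiter-Glo was added and luminescence read, with AUC and Z-AUC computed.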
# [12] = BET inhibitor-based combinations targeting novel dependencies in MECOM-rearranged (r) AML: HNT-34 cell line (AID 2202234); further: nearly all actives have a fitted effect of over 35% in size
# How it was run: as §2
# [13] = BET inhibitor-based combinations targeting novel dependencies in MECOM-rearranged (r) AML: UCSD-AML1 cell line (AID 2202235); further: series mostly up to about 46 µM; nearly all actives have a fitted effect of over 40% in size
# How it was run: as §2
structure (smiles),measurement,setting,value
CC[n+]1c(/C=C/C=C2/N(C)c3ccccc3C2(C)C)sc2ccccc21,activation,[1],-26.3%
same,Potency,[2],22.5 µM (active)
same,Potency,[3],12.7 µM (active)
same,Potency,[4],12.7 µM (active)
same,Potency,[5],12.7 µM (active)
C[C@@H]1O[C@@H](O[C@H]2[C@H](O)[C@@H](O)[C@H](OC(=O)[C@]34CCC(C)(C)C[C@H]3C3=CCC5[C@@]6(C)CC[C@H](O[C@@H]7O[C@H](C(=O)O)[C@@H](O)[C@H](O)[C@H]7O)C(C)(C)C6CC[C@@]5(C)[C@]3(C)CC4)O[C@@H]2CO)[C@H](O)[C@H](O)[C@H]1O (stereo partly drawn),activation,[1],-9.16%
same,Potency,[6],inactive
CC(CO[C@@H]1O[C@H](COC(=O)/C=C/c2ccc(O)c(O)c2)[C@@H](O)[C@H](O)[C@H]1O)C1(O)COC(=O)C1 (stereo partly drawn),activation,[1],6.87%
same,Potency,[6],inactive
C[C@@H]1O[C@@H](O[C@H]2[C@H](OC(C#N)c3ccc(O)cc3)O[C@H](CO)[C@@H](O)[C@@H]2O)[C@H](O)[C@H](O)[C@H]1O (stereo partly drawn),activation,[1],-19.8%
same,Potency,[6],inactive
NC(=Nc1ccc(CCNCc2cccc(Cl)c2)cc1)c1cccs1,activation,[1],-11.9%
same,Potency,[2],inactive
same,Potency,[6],inactive
same,Potency,[7],inactive
CO[C@]1(NC(=O)CSC(F)F)C(=O)N2C(C(=O)O)=C(CSc3nnnn3CCO)CO[C@H]21,activation,[1],-7.53%
same,Potency,[2],inactive
same,Potency,[3],inactive
same,Potency,[4],inactive
same,Potency,[7],inactive
same,Potency,[5],14.2 µM (active)
C=C1C(=O)O[C@H]2CC(=C)[C@H]3CC[C@@](C)(O)[C@@H]3CC12 (stereo partly drawn),Potency,[1],15.1 µM (active)
same,Potency,[6],inactive
C=C1CC[C@H]2[C@@](C)(CCC(O)[C@@]2(C)CO)[C@@H]1CCC1=CCOC1=O (stereo partly drawn),activation,[1],-11.5%
same,Potency,[6],inactive
CC1=CCC2C(C)(CO)CCCC2(CO)C1CO (stereo not drawn),activation,[1],-19.8%
same,Potency,[2],inactive
same,Potency,[6],inactive
same,Potency,[7],inactive
O=S(=O)(O)c1ccc2cc(N=Nc3cc(S(=O)(=O)O)c4cccnc4c3O)ccc2c1,activation,[1],-29.8% and -2.86%
same,Potency,[2],inactive
same,Potency,[8],inactive
same,Potency,[4],inactive
same,Potency,[7],inactive
same,viability,[9],95.4%
same,Potency,[10],inactive
same,Potency,[11],inactive
same,Potency,[12],inactive
same,Potency,[13],inactive
CCOC(=O)N1CCC(CN(Cc2ccc(Cl)cc2)Cc2ccc([N+](=O)[O-])s2)C1 (stereo not drawn),activation,[1],6.21%
same,Potency,[2],inactive
same,Potency,[8],10 µM (active)
same,Potency,[4],inactive
same,Potency,[7],inactive
COc1cc2nc(N3CCN(C)CC3)nc(NC3CCN(Cc4ccccc4)CC3)c2cc1OC,activation,[1],2.33%
same,Potency,[6],inactive
CC(/C=C/C1(O)C2(C)COC1(C)CC(=O)C2)O[C@@H]1O[C@H](CO)[C@@H](O)[C@H](O)[C@H]1O (stereo partly drawn),activation,[1],2.68%
same,Potency,[6],inactive
COc1c(C(C)C)c(O)c(O)c2c1C(OC)[C@H]1OC(=O)[C@@]23CCCC(C)(C)[C@H]13 (stereo partly drawn),activation,[1],-1.79%
same,Potency,[2],inactive
same,Potency,[3],6.97 µM (active)
same,Potency,[4],15.6 µM (active)
same,Potency,[7],2.82 µM (active)
C/C=C(\C)C(=O)OC1C(C)C2(O)C(C=C(CO)CC3(O)C(=O)C(C)=CC32)C2C(C)(C)C12OC(C)=O (stereo not drawn),activation,[1],8.93%
same,Potency,[6],inactive
C=C[C@@]1(C)C=C2C(=O)C(O)=C3[C@](C)(C(=O)O)CC[C@@H]4C[C@]34[C@]2(O)C(=O)C1,Potency,[1],6.59 µM (active)
same,Potency,[6],inactive
CC1=C(C(=O)O[C@@H]2O[C@H](COC3OCC(O)C(O)C3O)[C@@H](O)[C@H](O)[C@H]2O)C(C)(C)CCC1 (stereo partly drawn),activation,[1],-13%
same,Potency,[6],inactive
C[C@@H]1O[C@@H](O[C@H]2[C@H](OC(=O)C34CCC(C)(C)CC3C3=CCC5C6(C)CC(O)C(O[C@@H]7O[C@H](CO)[C@@H](O)[C@H](O)[C@H]7O)C(C)(C(=O)O)C6CCC5(C)C3(CO)CC4)O[C@H](C)[C@H](O)[C@@H]2O)[C@H](O)[C@H](O)[C@H]1O[C@@H]1OC[C@@H](O)[C@H](O)[C@H]1O (stereo partly drawn),activation,[1],-12.5%
same,Potency,[6],inactive
COc1cc(/C=C/C(=O)O[C@H]2[C@@H]3C=CO[C@@H](O[C@@H]4O[C@H](CO)[C@@H](O)[C@H](O)[C@H]4O)[C@@H]3[C@@]3(CO)O[C@@H]23)ccc1O,activation,[1],-2.29%
same,Potency,[6],inactive
COc1cc(C[C@H]2COC(=O)[C@@H]2Cc2ccc(O)c(OC)c2)ccc1O,activation,[1],-18.8%
same,Potency,[6],inactive
O=C(O)CCc1nccc2c1[nH]c1ccccc12,activation,[1],8.93%
same,Potency,[6],inactive
COc1cc2c(cc1O)C1(OC)Cc3ccc4c(c3C1N(C)CC2)OCO4 (stereo not drawn),activation,[1],20.5%
same,Potency,[6],inactive
C=C1C(O)CC2C(C(=O)O)=COC(OC3OC(CO)C(O)C(O)C3OC(=O)/C=C\c3ccc(O)cc3)C12 (stereo not drawn),activation,[1],-22.9%
same,Potency,[6],inactive
COc1cccc2cc3c(c(O[C@@H]4O[C@H](CO[C@@H]5O[C@H](CO)[C@@H](O)[C@H](O)[C@H]5O)[C@@H](O)[C@H](O)[C@H]4O)c12)C(C)OC3=O (stereo partly drawn),activation,[1],3.57%
same,Potency,[6],inactive
C#CCCCn1cc(-c2cccc3c2N[C@@H](C)CC(=O)N3)cn1,activation,[1],-18.8%
same,Potency,[6],inactive
COc1cc(/C=C/C(=O)O[C@H]2[C@H](O)[C@@H](CO)O[C@@]2(CO)O[C@H]2O[C@H](CO)[C@@H](O)[C@H](O)[C@H]2O)cc(OC)c1O,activation,[1],-32.8%
same,Potency,[6],inactive
C=C1CC[C@@H]2[C@](C)(CO)[C@H](O)CC[C@@]2(C)[C@@H]1CC(O)C1=CCOC1=O (stereo partly drawn),activation,[1],-5.34%
same,Potency,[6],inactive
Cc1c(-c2ccc3c(c2)OCO3)oc2ccc(C(O)C(C)O)cc12 (stereo not drawn),activation,[1],-8.4%
same,Potency,[6],inactive
COc1cc(CC(COC2OC(CO)C(O)C(O)C2O)c2cc(/C=C/CO)cc(OC)c2O)ccc1O (stereo not drawn),activation,[1],-6.25%
same,Potency,[6],inactive
